This is a sample that favours compounds with a hit; in the whole collection about 4.6% have one here.
HSF1 inhib: HSF1 inhibition. NIH3T3-HGL HSE-luciferase, MG132-induced, luminescence 8 h; active compounds read low. activity change, negative = inhibition, % at 7.5 µM (by protocol). hit rate 0.77% among 300,000;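 active = more than half of replicate wells show activity change below -50%, luminescence cut by over half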;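 also: luciferase reports HSF-1 transcriptional activity via heat shock element; 0% = median of DMSO wells and -100% = zero luminescence signal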
HSF-1 act: increases HSF-1 driven luciferase reporter signal | NIH3T3-HGL HSF-1 luciferase reporter, MG132, 8 h; 100% = twice DMSO control signal | activation, % at 9 µM | hit rate 1.7% among 300,000 | AID 504408;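 active = mean replicate activation of at least 50% with a set share of replicates each reaching 50%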;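 also: 0% = median of the neutral control wells and 100% = twice that signal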
GAA850 FXN act: increases GAA850 frataxin promoter reporter activity; AID 540364; HEK293 lucGAA850 FXN promoter luciferase reporter, 24 h; percent of 10 µM SAHA response; activation, % at 6 µM; hit rate 0.56% among 360,000;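 active = activation above the average of all compounds screened plus 3 SD, cutoff fixed separately per campaign, cut at about 7.5% in these data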;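 also: 0% = DMSO wells and 100% = 10 µM SAHA wells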
AHR act: activates the human aryl hydrocarbon receptor; AHR-responsive luciferase reporter cells, luminescence; P35869; hit rate 2.5% among 320,000; activation, % at 5 µM; in the data active = activation above about 47%;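 also: 0% = vehicle wells and 100% = reference agonist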
* hit, by the source's call; / = not tested or not shown.

SMILES	HSF1 inhib	HSF-1 act	GAA850 FXN act	AHR act
COc1ccc(CCN2CC(C(=O)NCc3cc(C)on3)CCC2=O)cc1 (configuration not stated)	30	74*	-1	/
Cc1c(C(=O)Nc2ccc(F)cc2)sc2ncn(CC(=O)N3CCCCC3)c(=O)c12	-55*	-64	2	42
CCOC(=O)c1cnc(Nc2nc3ccccc3o2)nc1CSc1ncccn1	-5	-17	/	8
COCCOCCn1c(/C=C/c2ccccc2)nc2ccccc21	32	60*	4	8
CC1CCN(C(=O)C2c3ccccc3C(=O)N3CCc4ccccc4C23)CC1 (configuration not stated)	0	-14	2	3
COc1cc2c(cc1OC)C(C1C(=O)CC(C)(C)CC1=O)N(C(=O)CCl)CC2 (configuration not stated)	-6	6	1	-1
O=C(CNCc1ccccn1)Nc1ccc([N+](=O)[O-])cc1C(=O)Nc1ccccc1F	2	16	1	75*
CCN(C(=O)c1ccc(NC(=O)Cc2ccccc2)cc1)c1ccccc1	-2	5	-1	/
Cc1nnc(SCC(=O)N(C)C2CCCCC2)n1C	/	/	-2	-1
Cc1cccc(-n2c(CNC(=O)c3ccc(S(=O)(=O)N(C)C)cc3)nnc2SCC(=O)Nc2ccc(F)cc2)c1	-4	1	0	3
O=C(Cn1c(=O)c2cccn2c2ccccc21)Nc1cc(F)ccc1F	-57*	-67	2	6
Cc1cc(C(=O)N/N=C/c2cc(Br)ccc2OC(=O)c2ccc(Br)cc2)n[nH]1	10	33	/	50*
Cc1cc(C(=O)COC(=O)c2ccc(O)cc2)c(C)n1-c1ccccc1F	-63*	-70	3	-4
CCc1ccc(N2C(=O)CC(NNc3nc4ccccc4s3)C2=O)cc1 (configuration not stated)	162	220*	2	25
O=C(Nc1ccc(-n2ccnc2P(=O)(O)c2ccccc2)cc1)c1ccccc1Cl	-55*	-66	1	-2
Cc1ccc(OCC(O)CN2CCN(CC(O)COC(C)C)CC2)c(C(C)(C)C)c1 (configuration not stated)	0	1	0	-2
O=S(=O)(Nc1c(O)ccc2ccccc12)c1cccc2ccccc12	-90*	-92	-3	39
CCOC(=O)Cn1c(S(=O)(=O)Cc2cccc(F)c2)nc(-c2ccccc2)c1-c1ccccc1	1	16	-6	-1
O=C(N/N=C/c1ccc(Br)cc1)c1ccccc1-n1cccc1	26	27	3	71*
O=C(C[C@H]1C/C=C\CC[C@H](Cc2ccc(F)cc2)C(=O)OC[C@@H]2CCCN2C1=O)N[C@H](CO)Cc1ccccc1	/	/	-1	-1
COc1ccccc1OCC(=O)N/N=C/c1c(O)ccc2ccccc12	-3	-19	-6	51*
CC(=O)N1N=C(c2ccc(C)cc2)OC1c1ccc(Br)cc1 (configuration not stated)	37	57*	6	5
COc1ccc(C)c2sc(NC(=O)CCS(=O)(=O)c3ccccc3)nc12	7	11	1	52*
Cc1ccc(Nc2cc(C)nc(-c3ccccc3O)n2)cc1	18	32	4	43
C/C(=N\Nc1ccc(C)c(Cl)c1)c1cccnc1	-5	5	3	54*
SMILES	HSF1 inhib	HSF-1 act	GAA850 FXN act	AHR act
Cc1cccc(CSCCNC(=O)COc2ccc(Cl)cc2)c1	-56*	-63	2	2
Cc1c(C(=O)Nc2c(C)n(C)n(-c3ccccc3)c2=O)oc2ccc(Cl)cc12	-3	5	3	51*
COC(=O)c1sc(Nc2ccccc2)nc1C	27	31	9.9*	8
CCN1CCN(CCCNc2ncnc3nc[nH]c23)CC1	-87*	-89	0	6
Brc1ccc(-c2nnc(Cc3ccccc3)o2)cc1	34	56*	4	1
CCOc1ccc(/C=C/c2[nH]c(=O)[nH]c(=O)c2[N+](=O)[O-])cc1	-2	-9	1	0
CCOC(=O)C1CCN(C(=O)COc2ccc(Br)cc2Br)CC1	18	24	1	1
COc1ccc2oc(C(=O)c3ccccc3)c(N)c2c1	22	31	/	40
O=C1CC(C(=O)N(c2ccccc2)C(C(=O)NC2CCCC2)c2ccncc2)CS1 (configuration not stated)	4	-1	1	1
O=C(NCCS(=O)(=O)N1CCN(c2ccccc2)CC1)c1cccc(F)c1	1	3	2	1
CCc1nnc(NC(=O)c2nc(S(=O)(=O)Cc3cccc(C)c3)ncc2Cl)s1	-65*	-74	-12	1
Oc1oc(-c2ccccc2)nc1C=NCc1ccncc1	0	-12	-1	70*

Screening results (PubChem BioAssay)
